# Publication PMC5540273 (PLoS ONE, 2017)
# Columns and labels:
# Settings in all cases: concentration: 1 μM, replicates: in singlicate; n = 1
# HPK1 = tested on: HPK1
# HUNK = tested on: HUNK
# ICK = tested on: ICK
# IGF1R = tested on: IGF1R
# IKK-alpha = tested on: T1, IKK-alpha
# T1 construct: gene CHUK
# IKK-beta = tested on: T2, IKK-beta
# T2 construct: gene IKBKB
# IKK-epsilon = tested on: T3, IKK-epsilon
# T3 construct: gene IKBKE
# INSRR = tested on: INSRR
# INSR = tested on: INSR
# IRAK1 = tested on: IRAK1
# IRAK3 = tested on: IRAK3
# IRAK4 = tested on: IRAK4
# ITK = tested on: ITK
# [1] = tested on: JAK1(JH1domain-catalytic)
# [2] = tested on: JAK1(JH2domain-pseudokinase)
# [3] = tested on: JAK2(JH1domain-catalytic)
# [4] = tested on: JAK3(JH1domain-catalytic)
# JNK1 = tested on: T4, JNK1
# T4 construct: gene MAPK8
# JNK2 = tested on: T5, JNK2
# T5 construct: gene MAPK9
# JNK3 = tested on: T6, JNK3
# T6 construct: gene MAPK10
# 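Note: KINOMEscan kinase panel screen.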
Compound,%Inh (HPK1) [%],%Inh (HUNK) [%],%Inh (ICK) [%],%Inh (IGF1R) [%],%Inh (IKK-alpha) [%],%Inh (IKK-beta) [%],%Inh (IKK-epsilon) [%],%Inh (INSRR) [%],%Inh (INSR) [%],%Inh (IRAK1) [%],%Inh (IRAK3) [%],%Inh (IRAK4) [%],%Inh (ITK) [%],%Inh [1] [%],%Inh [2] [%],%Inh [3] [%],%Inh [4] [%],%Inh (JNK1) [%],%Inh (JNK2) [%],%Inh (JNK3) [%]
COc1cc(Nc2nccc(N3CCC(NC(=O)c4cccc(NC(C)=O)c4)C3)n2)cc(OC)c1OC (stereo not drawn) [GSK1379754],70,0,0,0,5,8,14,0,1,40,85,12,6,7,11,97.3,0,31,22,40
NS(=O)(=O)c1cccc(-c2ccc3ncc(N4CCOCC4)nc3c2)c1 [GSK1535721],37,0,0,2,0,0,34,0,7,1,0,11,3,8,5,0,0,3,0,0
COc1ccc(Nc2nccc(N3CCC(NC(=O)Nc4cccc(C(C)=O)c4)C3)n2)cc1 (stereo not drawn) [GSK1379731],40,3,0,0,9,1,0,0,0,6,0,4,14,0,0,17,0,14,15,4
Nc1nccc(-c2c(-c3ccc(F)cc3)ncn2C2CCN(CC(F)(F)F)CC2)n1 [SB-236560],48,0,63,0,7,0,54,21,0,29,0,0,0,0,0,0,29,63,91.3,89
CN(C(=O)c1ccc(-c2cc(-c3c[nH]nc3-c3ccccn3)ccn2)cc1)C1CCOCC1 [GW810083],30,0,78,0,0,0,0,0,0,0,0,0,5,0,0,0,0,42,45,38
O=C1NC(=O)C(N2CCc3ccccc32)=C1c1cccc(Cl)c1 [SB-408010],19,20,40,0,0,10,0,0,0,0,0,0,15,14,0,0,0,41,34,29
Fc1ccc(-c2ncn(CCCN3CCOCC3)c2-c2ccccn2)cc1 [SB-211742],11,54,0,0,0,0,0,0,0,0,1,0,0,0,0,0,0,20,0,0
O=c1cc(N2CCOCC2)nc2n(Cc3cccc(Cl)c3Cl)c(C3CC3)nn12 [GSK2358994],14,0,4,0,0,0,0,0,0,0,0,0,4,9,3,6,0,19,0,0
Cc1nnc(-c2ccc3ncc(-c4ccc(S(C)=O)cc4)n3c2)o1 (stereo not drawn),0,0,22,0,15,21,0,0,2,7,23,15,7,11,0,0,0,22,18,24
CC(C)(C)n1cnc2c(N)ncnc21 [SKF-97359],33,19,31,0,0,0,0,0,0,0,0,0,4,0,0,0,18,20,0,2
CN1c2ccc(CNc3ccc(F)cc3)cc2-c2c(cnn2C)S1(=O)=O,17,34,0,0,0,0,0,0,0,0,0,0,0,2,20,0,0,0,0,0
Cc1nnc(-c2ccc3occ(-c4ccc(C(C)O)cc4)c3c2)o1 (stereo not drawn),0,0,0,9,0,2,3,6,11,31,1,32,14,0,5,6,9,2,0,0
Cc1cccc(-c2nc(-c3ccc(S(C)(=O)=O)cc3)sc2-c2ccncc2)c1,0,0,0,7,0,1,0,7,8,18,33,15,19,15,17,0,6,26,28,33
CC(=O)Nc1ccc(COc2ccc(Nc3ccnc4cc(-c5ccccn5)ccc34)cc2)cc1.Cl [GW440148],10,22,0,0,0,4,21,0,12,0,6,0,0,22,0,18,0,0,17,9
O=C(c1ccc(-c2cc(-c3c[nH]nc3-c3ccccn3)ccn2)cc1)N1CCOCC1 [GW812171],0,33,0,0,46,0,0,0,21,14,0,0,5,0,48,37,0,30,19,2
